# An excerpt weighted towards active compounds, which were near 0.65% of everything screened.
# Vc quorum ag-1 – inducers of Vibrio cholerae quorum light production without autoinducers, primary screen, BH1578 luxS cqsA deficient, single point; V. cholerae BH1578 lux reporter, luminescence, 6 h; activation, % at 18.7 µM; 0.16% of 350,000 active; AID 588436, 2011; in the data active means activation mostly above about 9.7%, no sharp cut-off
# TcdB GH inh – TcdB glycohydrolase inhibitors, primary screen, biochemical, single point, plate reader | Toxin B (Clostridioides difficile), P18177 | TcdB glycohydrolase enzymatic assay | inhibition, % at 9.99 µM | 0.24% of 350,000 active | AID 652162, 2013; in the data active means inhibition above about 10%
# PrP 5UTR inh – inhibition of PrP 5' UTR reporter expression. 0.35% of 340,000 active. inhibition, % (no concentration beside the values). AID 488862, 2010. cell-based PrP 5' UTR mRNA reporter, plate reader; in the data active means inhibition above about 52%; further: 0 = median of the neutral control wells
# Yp Topo-I inh – Yersinia pestis topoisomerase I inhibitors, primary screen, biochemical, cleavage product accumulation, plate reader, single point | DNA topoisomerase I (Yersinia pestis CO92) | Y. pestis Topo-I cleavage product accumulation | activity, % at 10 µM | 0.064% of 360,000 active | AID 504884, 2011; in the data active means activity above about 50%, passing the limit was not always enough
# Mtb UGM inh – M. tuberculosis UGM enzyme inhibitors, primary screen, biochemical, fluorescence polarization, single point; purified UGM, fluorescence polarization probe displacement; inhibition, % at 10 µM; 0.06% of 320,000 active; AID 504406, 2011; in the data active means inhibition above about 10%, passing the limit was not always enough
# Vc quorum ag-2 – V. cholerae lux activation without autoinducers – BH1578 luxS cqsA deficient, cherry-pick, plate reader, dose response; V. cholerae BH1578 lux reporter, luminescence, 6 h; shares compounds with Vc quorum ag-1; 620 tested, under 10 active; AID 602243, 2012; activation, % at 50 µM; call rule not given here
# HeLa tox – HeLa cell cytotoxicity, dose response, cytotoxicity control, 24 h, dry powder; activity change, negative = cytotoxicity, % at 35 µM; shares compounds with Vc quorum ag-1; AID 624140, 2012; HeLa viability, CellTiter-Glo ATP luminescence; 25 tested, under 10 active;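 active means signal drop with fitted half-maximal concentration at or below twice the highest valid dose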
# * = called active by the depositor; i = inactive; nt = no result given; + = active, no number.
SMILES,Vc quorum ag-1,TcdB GH inh,PrP 5UTR inh,Yp Topo-I inh,Mtb UGM inh,Vc quorum ag-2,others
COc1ccccc1NC(=O)CN1CCN(c2ccccc2F)CC1,35.4*,nt,-3.5,1.6,3.1,95.6,
Clc1ccc(-c2nc(-c3ccccn3)no2)cc1Cl,i,nt,-19.4,-5.7,-1.2,nt,
Cc1cc(C)c2c(N)c(C(=O)c3ccccc3)oc2n1,i,nt,-18.8,-4.3,nt,nt,
CCCn1nnnc1NCc1ccccc1Cl,i,0.6,-32.0,-0.9,-1.7,nt,HeLa tox=1.6
O=C(N[C@@H]1C=C[C@H](CC(=O)N2CCc3ccccc3C2)O[C@H]1CO)C1CCC1,nt,-0.9,nt,nt,nt,nt,
O=C(C[C@@H]1CC[C@@H](NS(=O)(=O)c2ccc(F)cc2)[C@H](CO)O1)N1CCC(Cc2ccccc2)CC1,nt,0.2,nt,nt,nt,nt,
Cc1nc2ccccc2c2oc(C(=O)NC3CC3)cc12,-0.2,1.6,15.3,-1.1,0.8,nt,
O=S(=O)(Nc1ccc(-c2ccc3nncn3n2)cc1)c1ccc(Cl)s1,160.2*,2.3,4.8,4.8,-0.3,-0.1,
O=C(COC(=O)C1CCN(c2ccc(C(F)(F)F)cn2)CC1)NC1CCCCC1,14.3,-0.4,-9.6,22.5,0.4,-0.3,
CC12CCC(=O)N1C(C(=O)NNC(=O)COc1ccc(Br)cc1)CS2 (stereo not given),12.5,1.3,-20.6,8.4,-2.4,0.0,
CCC(=O)c1coc2ccc(O)cc12,25.0*,nt,-10.5,-8.5,0.2,0.4,
Cc1nc2ncccn2c1-c1csc(Nc2ccc(O)cc2)n1,-0.5,5.8,-4.5,-12.6,nt,nt,
CCN(CC)C(=O)c1sc(NC(=O)Cc2ccc(OC)cc2)c(C#N)c1C,16.7*,nt,-12.3,8.7,2.2,0.1,
Nc1ncnc2c1ncn2[C@@H]1O[C@H](CO)[C@@H](O)[C@H]1O,-0.2,1.9,-18.1,7.3,0.1,nt,
O=C(c1cn(-c2ccccc2)nc1-c1cccs1)N1CCOCC1,25.0*,nt,-19.4,6.5,-6.1,0.4,
COCC(=O)N1C[C@@H]2[C@H](c3ccccc31)[C@H](CO)N2Cc1ccccc1F,nt,-2.1,nt,nt,nt,nt,
COc1ccc2c(c1OC)C(=O)N(c1nccs1)C2,12.5,nt,-30.0,3.5,0.1,0.0,
Cc1cc2oc(=O)cc(-c3ccccc3)c2c(C)c1-c1ccc(C#N)cc1,11.9,1.2,-11.5,20.8,nt,0.2,
COC1(OC)N=C(N)C2(C#N)C(c3ccccc3)NC(C)=CC12C#N (stereo not given),1.4,nt,-13.1,0.2,-0.3,nt,
OCC[C@@H]1C[C@@H](O)[C@H](O)[C@@]2(Cc3ccccc3CO2)O1,i,0.3,-26.7,-2.3,-0.4,nt,
C[C@@H]1CN([C@@H](C)CO)C(=O)Cc2cc(NC(=O)CCN3CCOCC3)ccc2O[C@@H]1CN(C)C,nt,-6.6,nt,nt,nt,nt,
COCC#Cc1cnc2c(c1)C(=O)N([C@H](C)CO)C[C@H](C)[C@H](CN(C)S(=O)(=O)c1ccccc1)O2,nt,-0.5,nt,nt,nt,nt,
COCc1nnc(NS(=O)(=O)c2ccc(Br)cc2)s1,27.8*,nt,-5.5,0.0,1.0,0.1,
Cc1ccc(S(=O)(=O)Nc2cc(C(=O)NCCN(C)C)ccc2N2CCCCC2)cc1,16.7*,nt,-3.7,1.2,2.3,0.3,
O=C(NCc1ccccn1)C(C(=O)c1ccc(F)cc1)n1ccccc1=O (stereo not given),12.5,nt,-16.5,11.5,3.1,-0.2,
SMILES,Vc quorum ag-1,TcdB GH inh,PrP 5UTR inh,Yp Topo-I inh,Mtb UGM inh,Vc quorum ag-2,others
CCCn1nnnc1NCc1ccc(N(C)C)cc1,nt,-1.0,-53.0,2.6,-2.8,i,
CCOC(=O)c1nnn(-c2nonc2N)c1CN1CCc2ccccc2C1,12.5,nt,-14.1,11.0,-2.2,0.5,
COc1ccc(C(=O)N2CCCN(C)CC2)cc1S(=O)(=O)N1CCCc2ccccc21,6.7,nt,-21.0,-0.2,-0.1,nt,
Cc1cccc(C(=O)NCC(c2cccs2)N2CCOCC2)c1 (stereo not given),14.3,3.2,-8.7,-3.1,nt,0.2,
O=C(Cc1ccncc1)N1CC(=O)N2[C@H](CO)[C@H](c3ccc(C4=CCCC4)cc3)[C@@H]2C1,nt,2.2,nt,nt,nt,nt,
C=C(C)COc1ccc(-c2ncncc2Oc2ccc(OC)cc2)c(O)c1,25.0*,nt,-10.7,-1.2,2.2,0.2,
Cn1cccc1C(=O)OCc1cc(-c2ccco2)on1,31.0*,-2.7,-71.8,-2.4,-2.8,39.4,
Cc1ccc(Oc2nccc(-c3ccc(Cl)cc3)n2)cc1,12.5,nt,-38.2,7.8,-1.4,0.1,
O=C(OCc1cc(=O)n2ccsc2n1)c1ccc(OC(F)F)cc1,12.8,-0.3,-10.0,9.7,nt,0.0,
CCOc1ccccc1N(CC(=O)Nc1cccnc1)S(C)(=O)=O,0.4,nt,-19.5,-6.1,-0.9,nt,
O=C(NCC1CCCO1)C1CCN(C(=O)c2ccc(Cl)cc2)CC1 (stereo not given),16.7*,nt,-11.5,5.2,0.4,0.2,
Cc1nn(-c2ccccc2)c(C)c1/C=N/NC(=O)c1cc(C(C)(C)C)[nH]n1,i,nt,-13.8,5.1,-1.1,nt,
COc1ccc(NC(=O)Nc2ccc3c(c2)C(=O)N([C@@H](C)CO)C[C@@H](C)[C@@H](CN(C)Cc2ccc(C(=O)O)cc2)OCCCC[C@H](C)O3)cc1,nt,-1.2,nt,nt,nt,nt,
Cc1cc(C)cc(NC(=O)c2nccnc2C(=O)O)c1,-0.2,1.7,-3.9,-0.2,2.3,nt,
COc1ccc(-c2nc(N)ncc2Oc2ccccc2Br)c(O)c1,35.7*,nt,-22.9,1.4,-0.8,0.0,
C[C@H]1CN([C@@H](C)CO)C(=O)c2cc(NC(=O)c3ccncc3)ccc2O[C@H]1CN(C)S(=O)(=O)c1ccc(Cl)cc1,nt,1.1,nt,nt,nt,nt,
COc1ccc(NC(c2ccccc2)P(=O)(Oc2ccccc2)Oc2ccccc2)cc1 (stereo not given),-5.5,-0.7,-18.5,10.4,-0.7,nt,
COC(=O)c1sc2ncccc2c1OCc1c(Cl)cccc1Cl,14.3,nt,-17.5,4.4,0.6,0.6,
C[C@@H]1CN([C@@H](C)CO)C(=O)Cc2cc(NS(=O)(=O)c3cccs3)ccc2O[C@@H]1CN(C)C(=O)Nc1ccc(F)cc1,nt,-0.6,nt,nt,nt,nt,
O=C1NC(=O)/C(=C/c2cccc3ccccc23)S1,i,1.1,-7.4,0.2,1.2,nt,
COc1ccc(S(=O)(=O)N2CCSC2c2ccc(N)cc2)cc1 (stereo not given),12.5,nt,-15.6,6.1,2.7,0.2,
CN1C(=O)c2cc(NC(=O)C3CCCCC3)ccc2OC[C@@H]2O[C@@H](CC(=O)NC3CCCC3)CC[C@H]21,nt,0.3,nt,nt,nt,nt,
CCCCC(c1nnnn1CC1CCCO1)N1CCN(Cc2ccccc2)CC1 (stereo not given),nt,nt,-19.2,10.1,-0.6,nt,
CCC(=O)Nc1ccc2c(c1)C(=O)N(C)C[C@H](OC)[C@@H](C)CN(C(=O)c1ccncc1)[C@H](C)CO2,nt,0.1,nt,nt,nt,nt,
CCCc1cc(=O)[nH]c(Nc2ccc(N3CCCCC3)cc2)n1,+,nt,-10.6,-5.4,2.3,i,
CCCNC(=O)COC(=O)/C=C/c1ccco1,+,1.1,-18.5,-9.6,0.8,i,
CCCn1nnnc1NCc1ccc(C(C)C)cc1,nt,1.7,-15.8,-1.1,0.3,i,HeLa tox=5.6

# Bioassay records from PubChem.
